About 14,000 (4.5%) of roughly 310,000 compounds showed an effect of 50% or more. Effects have a minus sign here. This is one part of a sample in which strong results are shown more often than they occur.
Molecular target: human ether-à-go-go-related gene (hERG) potassium channel (human, UniProt Q12809)
Assay: primary screen, population patch clamp on CHO cells stably expressing hERG; higher = less effect of the substance
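Also: peak tail current of the secondary pulse compared with the same well before compound.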

Sequence of human ether-à-go-go-related gene (hERG) potassium channel (Q12809 whole entry, looked up): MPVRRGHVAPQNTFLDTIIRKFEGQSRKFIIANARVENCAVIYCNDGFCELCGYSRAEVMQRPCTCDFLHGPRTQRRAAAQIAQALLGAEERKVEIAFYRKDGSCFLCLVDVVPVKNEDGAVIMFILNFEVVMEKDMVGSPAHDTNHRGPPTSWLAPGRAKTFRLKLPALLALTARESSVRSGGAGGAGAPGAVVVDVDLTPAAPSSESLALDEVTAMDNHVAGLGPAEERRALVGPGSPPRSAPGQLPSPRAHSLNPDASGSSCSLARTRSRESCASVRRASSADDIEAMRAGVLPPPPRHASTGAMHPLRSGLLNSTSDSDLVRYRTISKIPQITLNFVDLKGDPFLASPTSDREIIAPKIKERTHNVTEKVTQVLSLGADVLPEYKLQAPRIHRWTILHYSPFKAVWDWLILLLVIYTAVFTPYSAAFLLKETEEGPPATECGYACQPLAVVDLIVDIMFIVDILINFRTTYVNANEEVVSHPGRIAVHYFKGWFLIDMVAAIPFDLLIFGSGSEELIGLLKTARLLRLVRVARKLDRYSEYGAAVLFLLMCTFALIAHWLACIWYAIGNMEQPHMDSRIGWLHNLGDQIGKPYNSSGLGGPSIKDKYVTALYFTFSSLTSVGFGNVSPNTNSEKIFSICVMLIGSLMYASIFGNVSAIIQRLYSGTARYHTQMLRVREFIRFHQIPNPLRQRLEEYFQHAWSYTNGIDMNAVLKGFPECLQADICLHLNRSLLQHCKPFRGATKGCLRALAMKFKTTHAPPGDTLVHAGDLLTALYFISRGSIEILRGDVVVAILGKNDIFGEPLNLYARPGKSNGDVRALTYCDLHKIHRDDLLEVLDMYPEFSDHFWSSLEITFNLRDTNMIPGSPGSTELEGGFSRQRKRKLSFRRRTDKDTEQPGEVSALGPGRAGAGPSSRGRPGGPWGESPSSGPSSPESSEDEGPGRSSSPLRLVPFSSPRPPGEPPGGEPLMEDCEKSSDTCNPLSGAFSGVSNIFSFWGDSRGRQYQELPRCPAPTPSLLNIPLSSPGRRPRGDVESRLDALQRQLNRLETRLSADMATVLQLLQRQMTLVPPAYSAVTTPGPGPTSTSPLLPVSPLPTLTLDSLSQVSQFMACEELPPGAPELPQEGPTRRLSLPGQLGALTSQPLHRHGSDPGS

Row | Compound | hERG current change (%, negative = inhibition) at 10uM
1 | O=C(CSc1nnc(-c2cccnc2)n1-c1ccc(F)cc1)NCc1ccc2c(c1)OCO2 | -72.5%
2 | O=C(Nc1ccc2c(c1)OCO2)N1CCN(c2cccc(C(F)(F)F)c2)CC1 | -1.15%
3 | COC(=O)C(C)N(C#N)c1nc(C)cc(C)n1 (stereo not drawn) | 8.78%
4 | N#C/C(=C\c1ccccc1)C(=O)NC1CC1 | 11.3%
5 | CC1(C)CC(=O)C(C(=O)c2ccccc2)C(=O)C1Cl (stereo not drawn) | 3.06%
6 | COCCNC(=O)COc1ccccc1Cl | 1.56%
7 | CN(C)CCCNC(=O)/C(=C/c1ccc(-c2ccc([N+](=O)[O-])cc2)o1)NC(=O)c1ccccc1 | -73.6%
8 | CCn1c(N2CCN(CC(=O)Nc3cccc(C)c3C)CC2)nc2ccccc21 | -63.6%
9 | Cc1cc(C)n2nc(SCCOc3ccc(F)cc3)nc2n1 | -68.8%
10 | Cl.OC(COCc1ccccc1)CN1CCN(c2ccccc2F)CC1 (stereo not drawn) | -45.9%
11 | CCOC(=O)c1c(NC(=O)C2C3C=CC(C3)C2C(=O)O)sc2c1CCC(C)C2 (stereo not drawn) | -6.93%
12 | O=C(CCCCl)Nc1c2c(nn1-c1ccccc1)CSC2 | -0.0485%
13 | O=C(c1cnn2ccccc12)N1CCN(C2CCCCC2)CC1 | -9.39%
14 | Cc1cccn2c(=O)c3cc(C(N)=S)c(=N)n(CCCN4CCOCC4)c3nc12 | -87.6%
15 | O=C(CCC1CCCN(Cc2ccc3c(c2)OCCO3)C1)NCc1ccccc1F (stereo not drawn) | -24.2%
16 | CCOC(=O)C1(Cc2ccc(OC)cc2)CCN(C(=O)C2=CCCC2)CC1 | -33.8%
17 | Nn1c(COc2ccccc2)nnc1SCc1cc(=O)[nH]c2ccccc12 | -14.3%
18 | CCCCN(CCCC)C(=O)c1cc(Cl)ccc1[N+](=O)[O-] | -1.4%
19 | COc1ccc(OC)c(CNc2ccc3c(c2)CCC3)c1 | 20.4%
20 | CCCCCn1c(N)c(C(=O)NCCN2CCOCC2)c2nc3ccccc3nc21 | -17.1%
21 | Cc1cc(C)n2c(Nc3ccc4c(c3)OCCO4)c(-c3ccccc3)nc2n1 | -16.7%
22 | CC(C)NC(=O)C1CCN(C(=O)c2cc3sccc3n2Cc2ccc(F)cc2)CC1 | -3.2%

Row | Compound | hERG current change (%, negative = inhibition) at 10uM
23 | Cc1ccc(C)c(-c2nnc(NC(=O)Cc3ccccc3)o2)c1 | 16.1%
24 | Cc1ccc(N2C(=O)C(NC(=O)c3ccccc3)(C(F)(F)F)C3=C2CC(C)(C)CC3=O)cc1 (stereo not drawn) | 7.2%
25 | O=C(NCc1ccco1)c1ccccc1 | 8.8%
26 | Cc1cc(-c2ccccc2)nc(N2CCN(c3ccccn3)CC2)n1 | 1.11%
27 | O=C(c1cccc(N2C(=O)C3CC=CCC3C2=O)c1)N1CCCCCC1 (stereo not drawn) | -3.26%
28 | COc1ccc(NC(=O)c2nc(C)n(-c3ccc([N+](=O)[O-])cc3)n2)cc1 | -44.9%
29 | COc1cc(OC)c(C(=O)Nc2ccncc2)cc1OC | 7.83%
30 | Cc1ccc(NC(=O)[C@@H](C)NC(=O)[C@@H]2Cc3ccccc3CN2)cc1 | -14.9%
31 | Cc1ccc(-n2c(SCC(=O)N3CCOCC3)nnc2-c2ccncc2)cc1C | -10.6%
32 | COc1ccc(-c2cc(COc3ccccc3)on2)cc1 | 36.1%
33 | Cn1cc(/C=C(\NC(=O)c2ccccc2Cl)C(=O)NCCN2CCOCC2)c2ccccc21 | -30%
34 | COc1ccc(CN(C)C(=O)c2ccc(NS(=O)(=O)c3ccc(F)cc3)cc2)c(OC)c1OC | -55.6%
35 | CCOc1nc(NCCc2ccc(OC)c(OC)c2)nc(N2CCN(c3ccc(OC)cc3)CC2)n1 | -3.79%
36 | COc1ccc(-n2c(COc3ccc(C)cc3)nnc2SCc2ccc(C#N)cc2)cc1 | -29.6%
37 | CCOc1ccc(NC(=O)COC(=O)c2c(OC)cccc2OC)cc1 | -1.27%
38 | Fc1ccccc1N1CCN(CCCc2ccccc2)CC1 | -64.7%
39 | CC(C)c1ccc(N(C(=O)c2csnn2)C(C(=O)NC(C)(C)C)c2ccncc2)cc1 (stereo not drawn) | -42.8%
40 | O=C(Cn1nnc(-c2ccc(Cl)cc2)n1)N1CCN(C(=O)c2ccco2)CC1 | -65%
41 | CC1CCCN(CCCOc2ccc(Br)cc2Cl)C1.O=C(O)C(=O)O (stereo not drawn) | -78.4%
42 | O=C(CCCC(=O)N(CC(=O)NC1CCCCC1)Cc1ccccc1)Nc1ccccn1 | -6.57%
43 | CC(=O)c1ccc(N2CCN(c3ccc(S(=O)(=O)NCCCN(C)C)cc3[N+](=O)[O-])CC2)cc1 | -18.1%
44 | COc1cccc(N2CCN(C(=O)c3cc(-c4ccc(F)cc4)[nH]c3C)CC2)c1 | -68.4%

Row | Compound | hERG current change (%, negative = inhibition) at 10uM
45 | CN(C)CCCOC(=O)c1sc2ccccc2c1Cl.Cl | -50.2%
46 | CC1CCC(C(C)C)C(OC(=O)COC(=O)c2cc(O)ccc2N)C1 (stereo not drawn) | 12.9%
47 | O=C(NCCc1ccccc1)c1ccc(CS(=O)(=O)c2ccc(Br)cc2)o1 | 10.2%
48 | CC(=O)c1cccc(NC(=O)C(C)OC(=O)Cc2c[nH]c3ccccc23)c1 (stereo not drawn) | -2.32%
49 | CNP(=O)(Oc1ccccc1)OC12CC3CC(CC(C3)C1)C2 (stereo not drawn) | -2.75%
50 | COc1ccc(C)cc1S(=O)(=O)N1CCCC(C(=O)NC2CC2)C1 (stereo not drawn) | -0.49%
51 | COc1ccccc1/C=C(/NC(=O)c1ccccc1)C(=O)NCCN1CCOCC1 | 15.5%
52 | COc1ccc(OCC(=O)N/N=C(\C)c2ccc(-n3ccnc3)cc2)cc1 | -42.6%
53 | O=c1c2c3nc4ccccc4nc3n(CC3CCCO3)c2ncn1CCc1ccccc1 (stereo not drawn) | -5.67%
54 | O=[N+]([O-])c1c(Nc2ccccn2)cc(Cl)c2nonc12 | 9.59%
55 | Cl.Clc1ccccc1C(c1nnnn1Cc1ccco1)N1CCN(Cc2ccco2)CC1 (stereo not drawn) | -27.6%
56 | C=CCN(C(=O)Nc1ccc(Cl)cc1)C1CC(=O)N(c2ccc(OC)cc2)C1=O (stereo not drawn) | -14.8%
57 | Cc1ccc(-c2nnc3ccc(SCC(=O)N4CCCc5ccccc54)nn23)cc1 | -12.5%
58 | CCCCn1c(SC(C)C(=O)NCC2CCCO2)nc2cc(C(=O)OC)ccc2c1=O (stereo not drawn) | -44.9%
59 | COCc1ccc(C(=O)N2CCCC(N3CCN(c4ccc(F)cc4)CC3)C2)o1 (stereo not drawn) | -47.3%
60 | O=C(COc1ccc(Cl)cc1)Nc1ccccc1Cl | 3.26%
61 | CC(=O)Nc1ccc(OCC(O)CN2CCN(c3cc(Cl)ccc3C)CC2)cc1 (stereo not drawn) | -30.8%
62 | COc1ccc(S(=O)(=O)N(CCN2CCOCC2)Cc2cc(OC)ccc2OC)cc1 | -10.7%
63 | O=C(NC(=S)Nc1ccc(-c2nc3ncccc3o2)cc1)c1ccccc1F | 14.5%
64 | COc1ccc(C(=O)NCc2nnc(SCC(=O)c3ccccc3)n2C)cc1OC | -18.2%
65 | Cn1ncc(N)c1C(=O)Nc1cccc(C(F)(F)F)c1 | 1.42%
66 | CCOc1ccc(NC(=O)CN(C)C(=O)c2ccc(N3CCOCC3)c([N+](=O)[O-])c2)cc1OCC | -19.1%

Row | Compound | hERG current change (%, negative = inhibition) at 10uM
67 | COc1ccc(CCN(C)CC(O)COC(c2ccc(F)cc2)c2ccc(F)cc2)cc1OC (stereo not drawn) | -79.2%
68 | Cc1ccccc1N1CCN(C2CCCN(C(=O)c3cc(C(C)C)[nH]n3)C2)CC1 (stereo not drawn) | -61.2%
69 | COc1ccc(C(=O)C2CCCN(Cc3ccc4nonc4c3)C2)c(C)c1 (stereo not drawn) | -20.3%
70 | O=C(CSc1ncccc1-c1nc2ccccc2[nH]1)N1CCCCC1 | -16.3%
71 | CC(=O)Nc1c(C)nn(C(C)=O)c1C | 16.4%
72 | CCN1/C(=C/c2cccc[n+]2C)Sc2ccc(OC)cc21.[I-] | -67.3%
73 | COc1cc2c(cc1OC)C(C1c3cc4c(cc3CCN1C)OCO4)OC2=O (stereo not drawn) | 4.1%
74 | O=C(NC1CC2CCCC(C1)N2Cc1ccccc1)C1CCCCC1 (stereo not drawn) | -25.2%
75 | CCn1c(COc2ccccc2OC)nnc1SCC#N | -3.43%
76 | COc1ccc(Cc2noc(CN(C)CC3(N4CCOCC4)CCCCC3)n2)cc1OC | -15.5%
77 | COc1cccc(NC(=O)CSc2nc3ccccc3c(=O)n2CCCC(=O)N2CCCC2)c1 | -67.3%
78 | Cc1ccc(C)c(N2CC(C(=O)O)CC2=O)c1 (stereo not drawn) | -2.08%
79 | CCN1CCN(c2ccc(S(=O)(=O)N3CCCCC3)cc2NC(=O)c2ccc(OC(F)F)cc2)CC1 | -57.2%
80 | O=C(CCn1cncn1)N1CCCC(N2CCN(c3cccc(C(F)(F)F)c3)CC2)C1 (stereo not drawn) | -35.8%
81 | CC1(C)CC(CNCCC(c2ccc(F)cc2)c2ccco2)CCO1 (stereo not drawn) | -62.5%
82 | Cc1ccc(OCC(=O)N2CCN(C3=NS(=O)(=O)c4ccccc43)CC2)cc1 | -60.8%
83 | COc1ccc(N2CCN(C(=O)C(=O)c3c(C)[nH]c4ccccc34)CC2)cc1 | -14.1%
84 | O=C(COc1cccc(-n2cnnn2)c1)Nc1ccc([N+](=O)[O-])cc1 | -43.6%
85 | O=C(N/N=C/c1ccc([N+](=O)[O-])cc1)c1cccc2cc[nH]c12 | 12.4%
86 | CCC(C)(C(=O)NC1CCCCC1)N(C)C(=O)c1ccccn1 (stereo not drawn) | 2.9%
87 | O=C(CN1CCN(Cc2ccccc2)CC1)c1ccccc1 | 1.35%

— article PMC4336329 (PLoS ONE, 2015)
